# Publication PMC11062922 (Nature Chemical Biology, 2023)
# Where two headings read alike, the source gives them in different places.
# Legend:
# IRAK4 = details: read-out: apparent Kd, n = 1
# LATS1 = details: read-out: apparent Kd, n = 1
substance,measurement,setting,value
Lestaurtinib,potency estimated from few doses,"IRAK4; compound concentrations:100 nM and 1000 nM (sheet 'Lestaurtinib' of Supplementary Table 1),run:Lestaurtinib_03252_R1,Plate:MR032",95.9 nM
same,potency estimated from few doses,"IRAK4; compound concentrations:100 nM and 1000 nM (sheet 'Lestaurtinib' of Supplementary Table 1),run:Lestaurtinib_03260_R2,Plate:MR033",132 nM
same,potency estimated from few doses,"IRAK4; compound concentrations:100 nM and 1000 nM (sheet 'Lestaurtinib' of Supplementary Table 1),run:Lestaurtinib_03260_R3,Plate:MR033",85.1 nM
same,potency estimated from few doses,"LATS1; compound concentrations:100 nM and 1000 nM (sheet 'Lestaurtinib' of Supplementary Table 1),run:Lestaurtinib_02339_R1,Plate:MR001",27.8 nM
same,potency estimated from few doses,"LATS1; compound concentrations:100 nM and 1000 nM (sheet 'Lestaurtinib' of Supplementary Table 1),run:Lestaurtinib_02339_R2,Plate:MR001",31.4 nM
same,potency estimated from few doses,"LATS1; compound concentrations:100 nM and 1000 nM (sheet 'Lestaurtinib' of Supplementary Table 1),run:Lestaurtinib_02339_R3,Plate:MR001",37.3 nM
same,potency estimated from few doses,"LATS1; compound concentrations:100 nM and 1000 nM (sheet 'Lestaurtinib' of Supplementary Table 1),run:Lestaurtinib_02364_R2,Plate:MR002",22.6 nM
same,potency estimated from few doses,"LATS1; compound concentrations:100 nM and 1000 nM (sheet 'Lestaurtinib' of Supplementary Table 1),run:Lestaurtinib_02364_R3,Plate:MR002",44.1 nM
same,potency estimated from few doses,"LATS1; compound concentrations:100 nM and 1000 nM (sheet 'Lestaurtinib' of Supplementary Table 1),run:Lestaurtinib_02367_R1,Plate:MR003",27.8 nM
same,potency estimated from few doses,"LATS1; compound concentrations:100 nM and 1000 nM (sheet 'Lestaurtinib' of Supplementary Table 1),run:Lestaurtinib_02367_R2,Plate:MR003",40.3 nM
same,potency estimated from few doses,"LATS1; compound concentrations:100 nM and 1000 nM (sheet 'Lestaurtinib' of Supplementary Table 1),run:Lestaurtinib_02367_R3,Plate:MR003",22.1 nM
same,potency estimated from few doses,"LATS1; compound concentrations:100 nM and 1000 nM (sheet 'Lestaurtinib' of Supplementary Table 1),run:Lestaurtinib_02381_R1,Plate:MR004",27 nM
same,potency estimated from few doses,"LATS1; compound concentrations:100 nM and 1000 nM (sheet 'Lestaurtinib' of Supplementary Table 1),run:Lestaurtinib_02407_R1,Plate:MR005",39.5 nM
same,potency estimated from few doses,"LATS1; compound concentrations:100 nM and 1000 nM (sheet 'Lestaurtinib' of Supplementary Table 1),run:Lestaurtinib_02407_R2,Plate:MR005",27.7 nM
same,potency estimated from few doses,"LATS1; compound concentrations:100 nM and 1000 nM (sheet 'Lestaurtinib' of Supplementary Table 1),run:Lestaurtinib_02422_R1,Plate:MR006",34.2 nM
same,potency estimated from few doses,"LATS1; compound concentrations:100 nM and 1000 nM (sheet 'Lestaurtinib' of Supplementary Table 1),run:Lestaurtinib_02422_R3,Plate:MR006",34.2 nM
same,potency estimated from few doses,"LATS1; compound concentrations:100 nM and 1000 nM (sheet 'Lestaurtinib' of Supplementary Table 1),run:Lestaurtinib_02437_R1,Plate:MR007",35 nM
same,potency estimated from few doses,"LATS1; compound concentrations:100 nM and 1000 nM (sheet 'Lestaurtinib' of Supplementary Table 1),run:Lestaurtinib_02437_R2,Plate:MR007",27 nM
same,potency estimated from few doses,"LATS1; compound concentrations:100 nM and 1000 nM (sheet 'Lestaurtinib' of Supplementary Table 1),run:Lestaurtinib_02437_R3,Plate:MR007",0.206 nM
same,potency estimated from few doses,"LATS1; compound concentrations:100 nM and 1000 nM (sheet 'Lestaurtinib' of Supplementary Table 1),run:Lestaurtinib_02438_R3,Plate:MR008",29 nM
same,potency estimated from few doses,"LATS1; compound concentrations:100 nM and 1000 nM (sheet 'Lestaurtinib' of Supplementary Table 1),run:Lestaurtinib_02443_R2,Plate:MR009",30.6 nM
same,potency estimated from few doses,"LATS1; compound concentrations:100 nM and 1000 nM (sheet 'Lestaurtinib' of Supplementary Table 1),run:Lestaurtinib_02443_R3,Plate:MR009",38.6 nM
same,potency estimated from few doses,"LATS1; compound concentrations:100 nM and 1000 nM (sheet 'Lestaurtinib' of Supplementary Table 1),run:Lestaurtinib_02482_R1,Plate:MR011",38.1 nM
same,potency estimated from few doses,"LATS1; compound concentrations:100 nM and 1000 nM (sheet 'Lestaurtinib' of Supplementary Table 1),run:Lestaurtinib_02482_R2,Plate:MR011",32.7 nM
same,potency estimated from few doses,"LATS1; compound concentrations:100 nM and 1000 nM (sheet 'Lestaurtinib' of Supplementary Table 1),run:Lestaurtinib_02482_R3,Plate:MR011",46 nM
same,potency estimated from few doses,"LATS1; compound concentrations:100 nM and 1000 nM (sheet 'Lestaurtinib' of Supplementary Table 1),run:Lestaurtinib_02572_R1,Plate:MR015",18 nM
same,potency estimated from few doses,"LATS1; compound concentrations:100 nM and 1000 nM (sheet 'Lestaurtinib' of Supplementary Table 1),run:Lestaurtinib_02572_R2,Plate:MR015",23.5 nM
same,potency estimated from few doses,"LATS1; compound concentrations:100 nM and 1000 nM (sheet 'Lestaurtinib' of Supplementary Table 1),run:Lestaurtinib_02572_R3,Plate:MR015",22.5 nM
same,potency estimated from few doses,"LATS1; compound concentrations:100 nM and 1000 nM (sheet 'Lestaurtinib' of Supplementary Table 1),run:Lestaurtinib_02577_R1,Plate:MR016",36.6 nM
same,potency estimated from few doses,"LATS1; compound concentrations:100 nM and 1000 nM (sheet 'Lestaurtinib' of Supplementary Table 1),run:Lestaurtinib_02577_R2,Plate:MR016",51.4 nM
same,potency estimated from few doses,"LATS1; compound concentrations:100 nM and 1000 nM (sheet 'Lestaurtinib' of Supplementary Table 1),run:Lestaurtinib_02577_R3,Plate:MR016",63.8 nM
same,potency estimated from few doses,"LATS1; compound concentrations:100 nM and 1000 nM (sheet 'Lestaurtinib' of Supplementary Table 1),run:Lestaurtinib_02584_R2,Plate:MR017",50.1 nM
same,potency estimated from few doses,"LATS1; compound concentrations:100 nM and 1000 nM (sheet 'Lestaurtinib' of Supplementary Table 1),run:Lestaurtinib_02584_R3,Plate:MR017",45.2 nM
same,potency estimated from few doses,"LATS1; compound concentrations:100 nM and 1000 nM (sheet 'Lestaurtinib' of Supplementary Table 1),run:Lestaurtinib_02601_R2,Plate:MR018",79.1 nM
same,potency estimated from few doses,"LATS1; compound concentrations:100 nM and 1000 nM (sheet 'Lestaurtinib' of Supplementary Table 1),run:Lestaurtinib_02601_R3,Plate:MR018",55.9 nM
same,potency estimated from few doses,"LATS1; compound concentrations:100 nM and 1000 nM (sheet 'Lestaurtinib' of Supplementary Table 1),run:Lestaurtinib_02606_R1,Plate:MR019",39.1 nM
same,potency estimated from few doses,"LATS1; compound concentrations:100 nM and 1000 nM (sheet 'Lestaurtinib' of Supplementary Table 1),run:Lestaurtinib_02606_R2,Plate:MR019",35.8 nM
